Bioassay records deposited in PubChem by National Center for Advancing Translational Sciences (NCATS).
Cycloheximide cs – counter-screen for Shiga toxin inhibitors: cycloheximide protein synthesis inhibition; max response, %; actives 12% (n = 300,000); cell reporter, cycloheximide protein synthesis inhibition counterscreen; in the data active = max response mostly above about 13%, no sharp cut-off; inactive = mostly below about 14%; note: read at 38.3 µM for the half of the compounds with a filed dose; 0% is about no effect
Pf growth 96h – P. falciparum growth inhibition at 96 hour, primary screen for plastid delayed-death inhibitors | P. falciparum luciferase reporter growth, 96 h | Potency, µM (titrated, usually from 28.7 µM), for inactives: top-dose activity change, negative = inhibition, usual class: inhibitors | actives 6.9% (n = 320,000); note: potency is the fitted concentration of half-maximal effect; % is set by controls: 0 for no effect and ±100 for the full control effect
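Infected RBCs, 2% Hct / 0.05% parasitemia final; luciferase-reporter P. falciparum; cpd 96 h, 37 C, 5% CO2; luciferase detection reagent; luminescence.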
SARS PLpro yeast – blocks SARS-CoV papain-like protease in a yeast assay; S. cerevisiae expressing SARS-CoV PLpro, growth rescue; Potency, µM (highest dose often 32.9 µM), for inactives: top-dose activity, positive = growth rescue, hits mostly activators; actives 0.19% (n = 330,000); calls by dose curve; note: potency is the fitted concentration of half-maximal effect; 0% is about no effect; nearly all actives have a fitted effect of over 55% in size
Shiga inhibitor – Shiga toxin inhibition | Vero cells, Shiga toxin protein synthesis inhibition reporter | inhibition, % at 38.7 µM | actives 9.2% (n = 290,000) | AID 2315; in the data active = inhibition mostly above about 28%, no sharp cut-off; inactive = mostly below about 43%; note: 0% is about no effect
NS1 function inh – blocks influenza NS1 protein function; Potency, µM (doses to about 46.1 µM), inactives show top-dose activity, positive = more growth; actives 0.4% (n = 270,000); AID 2326; calls by dose curve; note: potency is the fitted concentration of half-maximal effect; actives are rising curves; nearly all actives have a fitted effect of over 50% in size
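A cell-based growth assay was used: compounds that relieve NS1-induced slow growth of budding yeast raise OD600. Assay medium was yeast nitrogen base with ammonium sulphate and -URA supplement, pH 6.0, with 2% galactose.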
Pf growth 48h – inhibits P. falciparum growth in the first generation, 48 h; P. falciparum luciferase growth in erythrocytes, 48 h; Potency, µM (titrated, usually from 28.7 µM), for inactives: top-dose activity change, negative = inhibition, actives largely listed as inhibitors; actives 5.9% (n = 310,000); AID 504832; note: potency is the fitted concentration of half-maximal effect; % is set by controls: 0 for no effect and ±100 for the full control effect
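Erythrocytes infected with P. falciparum carrying an integrated firefly luciferase reporter (2% hematocrit, 0.1% parasitemia final) were exposed to compounds in RPMI 1640 with 0.5% Albumax at 37 C, 5% CO2. Growth inhibition was scored as reduced luminescence.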
Active calls of the source: *; i = inactive; ? = inconclusive; · = no result given. Hits are enriched below; roughly 21% of the tested compounds scored in any of these assays. Unless noted, calls come from the whole dose curve; as a rule, active = well fitted inhibition curve with a large enough effect; inconclusive = small, poorly fitted or top-dose-only effect, or another doubt; inactive = no such curve, though single readings can be large or run the other way.

SMILES | Cycloheximide cs | Pf growth 96h | SARS PLpro yeast | Shiga inhibitor | NS1 function inh | Pf growth 48h
CCN(C(=O)CSc1nc2cc(C(F)(F)F)ccc2n1Cc1ccccc1)C1CCS(=O)(=O)C1 (stereo not drawn) | -8 | 9.3µM* | -32% | -7 | 6% | 10µM*
O=C(O)c1ccc(/C=C/c2nc3ccccc3c(=O)[nH]2)cc1 | 4 | 36% | 1% | -2 | -2% | ·
O=S(=O)(c1ccc(F)cc1)N1CCN(c2nc(-c3cccnc3)nc3ccccc23)CC1 | · | 10µM* | -4% | · | · | 9.3µM*
CCCCc1ccc(NC2=NCCCS2)cc1 | 30* | ? | -1% | 42* | -5% | 7%
COc1cc(/C=C/C(=O)O)cc2c1OCCO2 | 1 | 15% | 5% | -7 | · | 10%
COc1cc(NC(=O)C2CC2)c(OC)cc1NC(=O)CCC(=O)NC1CCN(Cc2ccccc2)CC1 | -1 | 346% | 1% | -9 | 6% | 16%
O=C(Nc1cccc2cccnc12)c1ccc(F)cc1 | 35* | · | · | 64* | · | ·
CCCN1CCN(C(=O)C2CCN(S(=O)(=O)c3ccc4c(c3)NC(=O)C(C)S4)CC2)CC1 (stereo not drawn) | -12 | ? | ? | -4 | 7% | -16%
Cc1ccc(N/N=C/c2ccc3c(c2)OCCO3)cc1Cl | 55* | -20% | -37% | 28* | -7% | ?
O=C(Nc1ccc(Br)cc1)C1C2C=CC3(O2)C1C(=O)N(CCN1CCCCC1)C3C(=O)NC1CCCCC1 (stereo not drawn) | -7 | ? | 8% | -8 | -14% | ?
C/C(=N\Nc1cccc([N+](=O)[O-])c1)c1cc2ccccc2o1 | 40* | 119% | 1% | 44* | · | 53%
Cc1ccc(-n2nc3c(=O)n(CCCC(=O)NCc4ccc(C)o4)nc(C)c3c2C)cc1 | 12 | ? | 10% | -4 | 3% | 10µM*
O=C(Cn1nc(Cl)nc1Cl)c1ccccc1 | -4 | -3% | -2% | -2 | 4% | -4%
O=C(O)c1ccc(N=NNc2cccc([N+](=O)[O-])c2)cc1 | 42* | ? | 16% | 108* | 3% | i
Cc1nc2cc(NC(=O)Nc3ccc(N4CCOCC4)cc3)ccc2n1C | 0 | · | -1% | -6 | 5% | -4%
Cc1ccc(S(=O)(=O)N(C)CC(=O)NNC(=O)Cc2cccc(F)c2)cc1 | · | 11% | -3% | · | · | 2%
COc1cccc(N=c2oc3ccccc3cc2-c2nc3ccccc3[nH]2)c1 | 38* | ? | -2% | 63* | -60% | ?
COc1ccc(OC)c(S(=O)(=O)NCCOC23CC4CC(CC(C4)C2)C3)c1 | -3 | ? | -46% | -16 | -30% | 0%
CCOC(=O)CNC(=O)CSc1nnc(NC(=O)c2ccc(C)cc2)s1 | -5 | 235% | 8% | -13 | · | 156%
Cc1nc2c(C(=O)N3CCOCC3)cnn2c(C)c1Cc1cccc(Cl)c1 | -3 | 7.4µM* | -1% | -7 | -10% | ?
COc1ccccc1-c1c(C)nn2c(-c3ccccc3)cc(C)nc12 | 8 | ? | -6% | 17 | 1% | ?
Cc1ccc(F)cc1NC(=O)C1C2CCC(O2)C1C(=O)O (stereo not drawn) | 0 | 1% | 1% | -4 | 7% | ?
Cc1ccc(C(=O)N/N=C/c2ccc(-c3cccc(Cl)c3)o2)cn1 | 1 | 47% | -2% | 3 | -7% | 0%
CCOc1cccc(CN2CCC(Oc3ccc(C(=O)NCc4ccccn4)cc3)CC2)c1 | 3 | ? | 5% | -12 | -3% | ?
Cc1nc2ccccc2c(=O)n1Nc1cccc(Cl)c1 | -5 | 5.9µM* | 26% | 20 | 6% | 2.9µM*
SMILES | Cycloheximide cs | Pf growth 96h | SARS PLpro yeast | Shiga inhibitor | NS1 function inh | Pf growth 48h
Cc1ccc(C(=O)COC(=O)CCN2C(=O)C3C4C=CC(C5CC45)C3C2=O)cc1 (stereo not drawn) | 0 | 15% | -6% | 2 | -31% | 38%
C[C@@H](C(=O)OCC(=O)c1ccccc1)N1C(=O)C2CCCCC2C1=O (stereo partly drawn) | · | · | 5% | · | · | ·
CN(C)S(=O)(=O)c1ccc(C(=O)Nc2ccc3c(c2)CCC3)cc1 | 29* | 2% | -1% | 33* | -5% | 9%
C/C(=N\NS(=O)(=O)c1ccc(C(C)(C)C)cc1)c1ccccc1 | 6 | ? | -4% | 2 | -1% | 17%
Cc1[nH]c2ccccc2c1/C=C/c1nc2ccccc2c(=O)n1-c1ccc([N+](=O)[O-])cc1 | -1 | ? | 3% | 23 | 14% | ?
COc1ccccc1NC(=O)c1ccc(NC(=O)CSc2n[nH]c(N)n2)cc1 | -1 | 10% | 5% | -10 | 29% | 5%
O=C(Cn1cnc2c(OCc3ccccc3)ncnc21)NCCc1c[nH]c2ccccc12 | · | · | 2% | · | · | ·
O=C(CN1CCN(Cc2ccccc2)CC1)NNC(=O)c1ccccc1 | · | ? | 0% | · | · | -10%
COc1ccc(NC(=O)Cc2nnc(SCC(=O)Nc3nccs3)n2C)cc1 | -2 | 3.3µM* | -6% | -2 | 1% | 11%
Cc1ccc(C(=O)CSC2=C(C#N)C(c3ccco3)C3=C(CC(C)(C)CC3=O)N2)cc1 (stereo not drawn) | -5 | 0% | 3% | -12 | 7% | ·
O=[N+]([O-])c1ccccc1S(=O)(=O)NCCSc1ccccc1 | -1 | -24% | -8% | -2 | -35% | 31%
O=C(c1ccc(C(=O)N2CCOCC2)s1)N1CCOCC1 | 0 | -9% | -4% | -8 | 7% | ·
COc1ccccc1NS(=O)(=O)c1ccc(NN=C2CCCC2)c([N+](=O)[O-])c1 | -1 | 12µM* | 18% | -14 | ? | -29%
COc1ccc(N(CC(=O)N2CCOCC2)S(C)(=O)=O)cc1OC | -4 | 13µM* | -3% | -3 | 5% | -5%
CC(=O)Nc1ccc(S(=O)(=O)NCc2cn3ccsc3n2)cc1 | -3 | 114% | 1% | -5 | 2% | 12%
Cc1ccc(NC(=O)COC(=O)CCc2ccccc2)c(Cl)c1 | 4 | 34% | -3% | 4 | -4% | 9%
CC(C)(C)c1ccccc1OCCOCCNCc1ccccc1 | -4 | 23% | -13% | -3 | -9% | 8.3µM*
CCC(=O)O[C@]1(C(=O)CCl)[C@@H](C)C[C@H]2[C@@H]3CCC4=CC(=O)C=C[C@]4(C)[C@@]3(F)[C@@H](O)C[C@@]21C | 7 | 4.1µM* | 0% | 4 | -32% | 4.7µM*
CCc1ccc(C2=Nn3c(nnc3-c3cccs3)SC2)cc1 | -5 | 1.9µM* | -10% | -23 | -54% | 2.1µM*
Cc1sc(NC(=O)c2ccco2)c(C(c2ccccc2)N2CCC(C)CC2)c1C (stereo not drawn) | 14 | ? | 3% | 30 | · | 5.2µM*
CCOC(=O)Cc1csc(NC(=O)COc2ccccc2)n1 | -2 | 12% | -3% | -5 | ? | -15%
COc1ccc(OCc2nc3ccccc3[nH]2)cc1 | 30 | · | -17% | 152* | -62% | 115%
Cc1sc2ncn(/N=C/c3cn(-c4ccccc4)nc3-c3ccccc3)c(=O)c2c1C | 6 | · | · | 6 | · | ·
